PubChem BioAssay (NCATS)
Inconclusive results are not listed. Activity calls are given as the source filed them. Calls come from the whole dose curve; as a rule, active = well fitted curve in the direction sought with a large enough effect; inconclusive = small, poorly fitted or top-dose-only effect, or another doubt; inactive = no such curve, though single readings can be large or run the other way.

The molecules below were run against Metallo-beta-lactamase type 2 (Klebsiella pneumoniae) (UniProt C7C422) (assay: qHTS to identify inhibitors of the New Delhi Metallo-beta-lactamase (NDM): assay validation screen against the NCATS LOPAC Collection (AID 1794843;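 note: nitrocefin turnover by NDM-1 measured as 485 nm absorbance at plateau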)). Conditions: NDM-1 enzyme, nitrocefin hydrolysis, absorbance 485 nm; series mostly up to 38.4 µM.
Metallo-beta-lactamase type 2 (Klebsiella pneumoniae), sequence (C7C422 whole entry, looked up): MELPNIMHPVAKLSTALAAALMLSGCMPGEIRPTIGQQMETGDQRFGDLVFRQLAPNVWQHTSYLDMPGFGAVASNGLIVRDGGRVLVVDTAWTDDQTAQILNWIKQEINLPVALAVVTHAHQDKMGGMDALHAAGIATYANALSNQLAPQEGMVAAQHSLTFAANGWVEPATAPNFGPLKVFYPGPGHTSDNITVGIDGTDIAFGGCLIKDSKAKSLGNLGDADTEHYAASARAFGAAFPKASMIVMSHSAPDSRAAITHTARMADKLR
Text: Assay Submitter (PI): James Inglese Ph.D., Patricia Dranchak Ph.D., Mahesh Aitha Ph.D.
Assay Development and Screening Technology Laboratory (ADST)
National Center for Advancing Translational Sciences (NCATS), Rockville, MD
National Institute of Health (NIH), Bethesda, Maryland
The metallo-beta-lactamases (MBL) are a main antibiotic resistance mechanism evolved by bacteria. There is an urgent clinical need for MBL inhibitors to mitigate this growing threat. To support a machine-based learning study, qHTS has been used to experimentally test inhibitors identified by prediction tools.
PROTOCOL TABLE (as described by Inglese et al., 2007)
SEQUENCE No. (e.g., 1, 2, 3, etc.); […] (e.g., enzyme, Incubation, Reagent, etc.); VALUE; DESCRIPTION
1; NDM-1; 4 uL of 3 nM enzyme in 50 mM HEPES (pH 7.0), 1 uM Zn2SO4, 0.01% Tween20; Use BioRaptr to dispense into Aurora black, clear bottom low base 1536-well plates
2; Compounds; 23 nL; Use Pin Tool (Wako) to transfer DMSO control and library compounds in DMSO
4; Reagent; 2 uL of 50 uM nitrocefin
6; Detector; Absorbance at 485 nm (bandwidth = 5 nm, 25 flashes/well) on Tecan Infinity
NOTES (numbers refer to sequence above)
1; Column 1 of each plate received assay buffer without enzyme and columns 2-48 received enzyme for a final assay concentration of 2 nM.
2; Control plate contained DMSO in columns 1, 2, 3, and 4.
3; Compound interaction with enzyme.
5; Substrate interaction with enzyme, plateau phase of kinetics.
6; Default reader settings were applied for absorbance read at 485 nm, bandwidth = 5 nm, 25 flashes/well.
Inglese J, Shamu CE, Guy RK. 2007. Reporting data from high-throughput screening of small-molecule libraries. Nat Chem Biol. doi:10.1038/nchembio0807-438
Yasgar A, Shinn P, Jadhav A, Auld D, Michael S, Zheng W, Austin CP, Inglese J, Simeonov A. 2008. Compound Management for Quantitative High-Throughput Screening. J Lab Autom 13:79 - 89. doi:10.1016/j.jala.2007.12.004
`CC1=C(C(=O)O)N2C(=O)[C@@H](NC(=O)C(N)c3ccccc3)[C@H]2SC1` (stereo partly specified) was tested, and the outcome was “inactive”.
With `Nc1nc(N)c2nc(CNc3ccc(C(=O)NC(CCC(=O)O)C(=O)O)cc3)cnc2n1` (stereo unspecified) the outcome was “inactive”.
`CCCCS(=N)(=O)CCC(N)C(=O)O` (stereo unspecified) was tested, and the outcome was “inactive”.
With `CCN1CCCC1CNC(=O)c1cc(S(N)(=O)=O)ccc1OC` (stereo unspecified) the outcome was “inactive”.
With `NC(=O)c1ccc2[nH]ccc2c1` the outcome was “inactive”.
For `CCN(CC)CCn1c(=O)c(Cc2ccc(OC)cc2)nc2ccccc21`, the outcome was “inactive”.
With `O=C(O)C1CCCN(CCC=C(c2ccccc2)c2ccccc2)C1` (stereo unspecified) the outcome was “inactive”.
In the case of `CC(C)NCC(O)c1ccc(NS(C)(=O)=O)cc1` (stereo unspecified), the outcome is reported as “inactive”.
`OCc1ccc(-c2nn(Cc3ccccc3)c3ccccc23)o1` was tested, and the outcome was “inactive”.
For `NC(=O)c1cccc(N)c1`, the outcome was “inactive”.
For `CC1CC2C3CCC4=CC(=O)C=C[C@]4(C)[C@@]3(F)[C@@H](O)C[C@]2(C)[C@@]1(O)C(=O)CO` (stereo partly specified), the outcome was “inactive”.
In the case of `COc1cc2nc(N3CCCN(C)CC3)nc(NC3CCN(Cc4ccccc4)CC3)c2cc1OC`, the outcome is reported as “inactive”.
With `CNS(=O)(=O)CCc1ccc2[nH]cc(C3CCN(C)CC3)c2c1` the outcome was “inactive”.
For `CCN(CC)CC#CCOC(=O)C(O)(c1ccccc1)C1CCCCC1` (stereo unspecified), the outcome was “inactive”.
In the case of `COc1cc2ncnc(Nc3cccc(Cl)c3)c2cc1OC`, the outcome is reported as “inactive”.
For `Cc1ccc(S(=O)(=O)N[C@@H](Cc2ccccc2)C(=O)CCl)cc1`, the outcome was “inactive”.
